According to PubChem BioAssay (NCI):
The panel holds about 83,000 compounds, 20% with a hit somewhere; the sample as a whole holds those more often.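 Negative percent growth values reflect cell death: -40 means 40% of the cells present at the start died, and -100 means all died.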 Calls of active or inactive are those of the source. The calls were made as follows: active = growth percent below 10; inactive = the rest.

Tests used:
Assay in all cases: NCI-60 one-dose screen, 48 h (100 = growth as untreated, 0 = no growth, -100 = all killed)
Settings in all cases: 10 µM unless noted
[1] = tested on: NCI-H23 lung
[2] = tested on: NCI-H226 lung
[3] = tested on: NCI-H322M lung
[4] = tested on: HOP-62 NSCLC
[5] = tested on: NCI-H460 lung
[6] = tested on: NCI-H522 lung
[7] = tested on: A549/ATCC NSCLC
[8] = tested on: 786-0 renal
[9] = tested on: COLO 205 colon
[10] = tested on: DU-145 prostate
[11] = tested on: K-562 leukemia
[12] = tested on: MALME-3M melanoma
[13] = tested on: MDA-MB-231 breast
[14] = tested on: RXF 393 renal
[15] = tested on: SF-268 CNS
[16] = tested on: SF-295 CNS
[17] = tested on: SF-539 CNS
[18] = tested on: UACC-257 melanoma
[19] = tested on: M14 melanoma

Measured: growth

CN(C)N1C(=O)c2c(Cl)c(Cl)c(Cl)c(Cl)c2C1=O
inactive: [1] 96.9% | [2] 103% | [3] 112% | [4] 108% | [5] 110% | [6] 94.2% | [7] 104% | [8] 103% | [9] 111% | [10] 120% | [11] 98.4% | [12] 123% | [13] 115% | [14] 112% | [15] 106% | [16] 123% | [17] 118% | [18] 104% | [19] 101%

COc1cc(C2CC(c3ccc(Cl)cc3)=NN2C(C)=O)ccc1Oc1ccnc2cc(Cl)ccc12 (centres undefined)
inactive: [1] 64.1% | [2] 19.5% | [3] 53.3% | [4] 23.1% | [5] 30.8% | [6] 40.9% | [7] 42.6% | [8] 33.6% | [9] 26.2% | [10] 36.6% | [11] 65.3% | [12] 53.9% | [13] 36.1% | [14] 46.1% | [15] 57.5% | [16] 18.3% | [17] 40.2% | [18] 68.5% | [19] 79.9%

Cn1cnc([N+](=O)[O-])c1S(=O)(=O)Oc1ccccc1
inactive: [1] 101% | [2] 91.6% | [3] 109% | [4] 96.1% | [5] 105% | [7] 106% | [8] 95.2% | [10] 70.4% | [11] 31.8% | [13] 99.4% | [14] 74.1% | [15] 101% | [16] 110% | [17] 93.8% | [18] 90.9% | [19] 53.1%
active: [6] -75.7% | [9] -16.9% | [12] -60.9%

O=C(c1ccccc1)C(CCc1ccccn1)CCc1ccccn1
inactive: [1] 106% | [2] 104% | [3] 117% | [4] 93.1% | [5] 110% | [6] 89.5% | [7] 98.3% | [8] 98.4% | [9] 105% | [10] 101% | [11] 96.2% | [12] 82.4% | [13] 99.5% | [14] 120% | [15] 101% | [16] 110% | [17] 103% | [18] 109% | [19] 93.7%

Nc1ncnc2c1N=C(c1ccc3c(c1)OCO3)CC(c1ccc(Cl)cc1)N2 (centres undefined)
inactive: [1] 81.8% | [2] 73.3% | [3] 71.2% | [4] 44.1% | [5] 83.3% | [6] 84.3% | [7] 79.6% | [8] 74.3% | [9] 68.1% | [10] 92% | [11] 83.8% | [12] 77.2% | [13] 72.3% | [14] 55.1% | [15] 77.3% | [16] 93.4% | [17] 80.2% | [18] 96.2% | [19] 96%

COC1(OC)C2(Cl)CCC1(Cl)C(Cl)=C2Cl
inactive: [1] 99.4% | [2] 98.2% | [3] 100% | [4] 129% | [5] 106% | [6] 97% | [7] 95.6% | [8] 102% | [9] 128% | [10] 108% | [11] 110% | [12] 99.4% | [13] 106% | [14] 107% | [15] 106% | [16] 105% | [17] 101% | [18] 93.2% | [19] 96.9%
